Growth data for 13 compounds are collected here from PubChem BioAssay (NCI).

Compounds without any hit were thinned out: in the full panel of roughly 83,000, 20% have a hit.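 Note: values are percent growth. 100 is the growth of untreated cells, values between 100 and 0 indicate rising inhibition; between -100 and 0 indicates cell death.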 Values without a mark were called inactive. The source made the active and inactive calls. How the source made its calls: active means growth percent below 10; inactive means the rest.

Among the test systems are HCT-15 colon; HT29 colon; SNB-75 CNS; SNB-19 CNS; U251 CNS; PC-3 prostate; SK-MEL-5 melanoma; UACC-62 melanoma; LOX IMVI melanoma; SK-MEL-28 melanoma.
Experiment in all cases: NCI-60 one-dose screen, 48 h (100 = growth as untreated, 0 = no growth, -100 = all killed)
Common to all, as to details: 10 µM

In the case of `COc1cc(C)ccc1Oc1nc(Nc2ccc(N3CCOCC3)cc2)ncc1NC(=O)Nc1cc(C(F)(F)F)cc(C(F)(F)F)c1`, the growth is 66.6% in the experiment with HCT-15 colon; 63.8% with HT29 colon; 65.9% with SNB-75 CNS; 61.4% in the experiment on SNB-19 CNS; 53.1% in the experiment on U251 CNS; 38.1% in the experiment on PC-3 prostate. Further, the growth was 82.6% in the experiment with SK-MEL-5 melanoma, 82.6% in the experiment with UACC-62 melanoma, 47.1% in the experiment with LOX IMVI melanoma and 94% in the experiment with SK-MEL-28 melanoma.

With `CC(C)(C)OC(=O)CN1CCc2c(sc3ncnc(N/N=C/c4cccc5ccccc45)c23)C1`, the growth in the experiment with HCT-15 colon is 16.7%; with HT29 colon, 45%; in the experiment with SNB-75 CNS it was 46%; in the experiment with SNB-19 CNS, 53.7%; with U251 CNS, 45.7%; in the experiment on PC-3 prostate, 31.9%. In addition, the growth was 11.1% in the experiment on SK-MEL-5 melanoma, 6.64% (active) with UACC-62 melanoma, 26.2% with LOX IMVI melanoma and 50.1% in the experiment with SK-MEL-28 melanoma.

In the case of `COc1cc2cc(Oc3ccc(NC(=O)c4cccc(C(F)(F)F)c4)cc3)c(C)nc2cc1OC`, the growth in the experiment with HCT-15 colon is 38.3%; with HT29 colon, 31.3%; in the experiment on SNB-75 CNS it was 68.4%; in the experiment on SNB-19 CNS, 58.8%; with U251 CNS, 19.5%; with PC-3 prostate, 9.54% (active). Besides, the growth is 2.78% (active) with SK-MEL-5 melanoma, 29.3% with UACC-62 melanoma, 45.8% in the experiment on LOX IMVI melanoma and 71.4% in the experiment on SK-MEL-28 melanoma.

Take `Cc1cc(=O)n2nnc3cc(Cl)c(Cl)cc3n12`: the growth in the experiment on HCT-15 colon is 103%; with HT29 colon, 106%; in the experiment on SNB-75 CNS, 95.6%; in the experiment on SNB-19 CNS, 110%; in the experiment on U251 CNS, 94.8%; in the experiment on PC-3 prostate it was 94.4%. In addition, the growth was 110% with SK-MEL-5 melanoma, 106% in the experiment with UACC-62 melanoma, 87.3% with LOX IMVI melanoma and 105% in the experiment on SK-MEL-28 melanoma.

With `O=C(Nc1cc(Cl)cc2c1-c1ccc(Cl)cc1C2O)C(Cl)Cl` (stereo not given), the growth is 82.5% in the experiment with HCT-15 colon; 84.9% in the experiment with HT29 colon; 65.9% with SNB-75 CNS; 70% in the experiment on SNB-19 CNS; 78.4% with U251 CNS; 67.7% with PC-3 prostate. Further, the growth was 41.5% in the experiment on SK-MEL-5 melanoma, 60.3% in the experiment on UACC-62 melanoma, 76.2% in the experiment on LOX IMVI melanoma and 84.6% in the experiment on SK-MEL-28 melanoma.

As for `Cc1ccc(C2NC(=S)N3C(c4ccc(C)cc4)NC(=S)N23)cc1` (stereo not given), the growth with HCT-15 colon is 29.5%; in the experiment on HT29 colon it was 17.8%; in the experiment on SNB-75 CNS it was 127%; with SNB-19 CNS, 44.5%; in the experiment with U251 CNS, 28.3%; with PC-3 prostate, 34.4%. Besides, the growth in the experiment with SK-MEL-5 melanoma was 17.1%; in the experiment on UACC-62 melanoma it was 34.6%; with LOX IMVI melanoma it was 51.4%; in the experiment on SK-MEL-28 melanoma it was 58.7%.

`O=C(/C=C/C=C/c1c(C2CC2)nc2ccccc2c1-c1ccc(F)cc1)c1cccs1`: the growth is 18.6% in the experiment on HCT-15 colon; -38.5% (active) in the experiment on HT29 colon; 43.4% in the experiment on SNB-75 CNS; 42.3% in the experiment on SNB-19 CNS; -19.4% (active) in the experiment with U251 CNS; 24.9% in the experiment with PC-3 prostate. The growth is -77.1% (active) with SK-MEL-5 melanoma, 13.3% in the experiment with UACC-62 melanoma, -71.5% (active) in the experiment on LOX IMVI melanoma and -2.12% (active) in the experiment with SK-MEL-28 melanoma.

Regarding `C#CC(C)(O)[C@@H]1C[C@H](CC(=O)O)C1(C)C` (stereo not given in full), the growth was 104% in the experiment on HCT-15 colon; 109% in the experiment on HT29 colon; 96% in the experiment on SNB-75 CNS; 98.6% with SNB-19 CNS; 109% with U251 CNS; 105% with PC-3 prostate. Also, the growth in the experiment with SK-MEL-5 melanoma is 115%; in the experiment with UACC-62 melanoma, 100%; in the experiment with LOX IMVI melanoma, 98.1%; with SK-MEL-28 melanoma, 113%.

As for `CC(C)(C)OC(=O)CN1CCc2c(sc3ncnc(N/N=C/c4ccccc4Br)c23)C1`, the growth in the experiment on HCT-15 colon was 37%; in the experiment with HT29 colon, 81.6%; in the experiment with SNB-75 CNS it was 52.6%; in the experiment with SNB-19 CNS, 81.2%; in the experiment with U251 CNS, 77.9%; in the experiment on PC-3 prostate it was 47.9%. Moreover, the growth is 55.1% in the experiment on SK-MEL-5 melanoma, 39.5% in the experiment on UACC-62 melanoma, 53.7% in the experiment with LOX IMVI melanoma and 90.9% with SK-MEL-28 melanoma.

Consider `C/C(=N\O)c1ccc(NC(=O)CSc2nnc(-c3ccccc3)n2-c2ccccc2)cc1`, for which the growth in the experiment with HCT-15 colon is 97.5%; in the experiment on HT29 colon it was 84%; in the experiment on SNB-75 CNS, 45.8%; in the experiment with SNB-19 CNS, 97.2%; with U251 CNS, 59.2%; in the experiment with PC-3 prostate, 73.7%. Also, the growth in the experiment with SK-MEL-5 melanoma is 48.6%; in the experiment with UACC-62 melanoma, 81.9%; with LOX IMVI melanoma it was 63.6%; with SK-MEL-28 melanoma, 97.7%.

On to `CNC(=O)c1c(I)c(NC(C)=O)c(I)c(C(=O)O)c1I`, for which the growth in the experiment on HCT-15 colon was 105%; in the experiment on HT29 colon, 103%; in the experiment with SNB-75 CNS, 87.3%; with SNB-19 CNS, 96.2%; with U251 CNS it was 102%; in the experiment with PC-3 prostate, 93%. The growth was 108% with SK-MEL-5 melanoma, 98.5% in the experiment with UACC-62 melanoma, 94.5% with LOX IMVI melanoma and 114% in the experiment with SK-MEL-28 melanoma.

As for `COC(=O)CC[C@@H](C)[C@H]1CC[C@H]2[C@@H]3CC[C@@H]4C[C@H](O)CC[C@]4(C)[C@H]3C[C@H](O)[C@]12C`, the growth with HCT-15 colon is 92.4%; in the experiment with HT29 colon it was 89%; in the experiment with SNB-75 CNS, 91.4%; in the experiment on SNB-19 CNS, 105%; in the experiment on U251 CNS, 98.6%; in the experiment on PC-3 prostate, 67.7%. Also, the growth is 88.5% in the experiment on SK-MEL-5 melanoma, 87.2% in the experiment with UACC-62 melanoma, 93.6% with LOX IMVI melanoma and 118% with SK-MEL-28 melanoma.

With `Nc1cc(-c2ccncc2)c[nH]c1=O`, the growth in the experiment on HCT-15 colon is 103%; in the experiment with HT29 colon, 103%; with SNB-75 CNS, 76.6%; with SNB-19 CNS it was 111%; with U251 CNS, 103%; with PC-3 prostate it was 89.1%. Also, the growth with SK-MEL-5 melanoma is 106%; in the experiment on UACC-62 melanoma it was 109%; with LOX IMVI melanoma, 91.7%; in the experiment with SK-MEL-28 melanoma it was 105%.
